94 compounds from PubChem BioAssay AID1063 (University of Pittsburgh Molecular Library Screening Center, 2008) can be followed below.

The campaign covered roughly 200,000 compounds. About 18,000 (9%) were called active. Cut-off read from the data, not from the text of the source: active = inhibition above about 50%; inactive = the rest. Only a selection was taken, and actives are over-represented in it overall.

A short description of this assay: antileishmanial activity against promastigotes – primary screen (AID 1063).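 Note: promastigotes grown with compound for 44 hours at 28 °C.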 To be noted: Leishmania major promastigotes, resazurin fluorescence viability; at 10 µM; active compounds read high. Background: Alamar Blue is a resazurin reagent that responds to reducing activity.
For the compound `C[C@@H](C(=O)N1CCNCC1)n1cc(CCC(=O)O)nn1`, the inhibition – broadly, the drop in the measured response relative to a control, in per cent – is -3.38% (inactive).
Regarding `COCCCNc1nc2c(-c3cccc(C(F)(F)F)c3)nnn2c2ccccc12`, the inhibition is 0.99% (inactive).
For the compound `Cc1nn(-c2ncc(C(F)(F)F)cc2Cl)c(=O)n1-c1ccccc1`, the inhibition was -12.9% (inactive).
For `Cc1ccc(NC(=O)Cn2nc(C)c3ccccc3c2=O)c(C)c1`, the inhibition was 34.8% (inactive).
For the compound `COc1cc2c(C(=O)N3CCN(C)CC3)c(CSc3ccccc3)n(C)c2cc1Br`, the inhibition was 50.6% (active).
On to `O=C(CSc1nc(C2CC2)nc2ccccc12)Nc1ccc2c(c1)OCCO2`, for which the inhibition is 6.82% (inactive).
In the case of `COC(=O)CNC(=O)c1ccc(OC2CCN(C(=O)C3CC3)CC2)cc1`, the inhibition is -6.39% (inactive).
As for `COC(=O)c1ccc(CSc2nncn2N)cc1`, the inhibition was -3.29% (inactive).
Regarding `CCc1ccc(NC(=O)Nc2ccncc2)cc1`, the inhibition is 24.8% (inactive).
`COCCCNC(=O)Cn1c(=O)n(Cc2ccccc2Cl)c(=O)c2cc(OC)c(OC)cc21`: the inhibition is -3.45% (inactive).
With `CN1CCN(c2ccc(NC(=O)c3ccc4c(c3)OCCO4)cc2Cl)CC1` the figure was 5.5% (inactive).
Take `COc1ccc(CCn2ccc(O)c(Cc3ccc(Cl)cc3Cl)c2=O)cc1OC`: the inhibition was 7.61% (inactive).
With `COc1ccc(CCNC(=O)CCCCn2c(=O)[nH]c3ccccc3c2=O)cc1OC`, the inhibition was 1.29% (inactive).
For `COC(=O)C1=C(C)Nc2ncnn2C1c1cccnc1` (centres undefined), the inhibition is -4.12% (inactive).
For `Cn1cc(CN2CCCCC2c2ccccn2)c(-c2ccc3c(c2)OCCO3)n1` (centres undefined) the value was -2.73% (inactive); for `Cc1ccc2cc(CN(c3ccc(C)c(C)c3)S(C)(=O)=O)c(=O)[nH]c2c1`, 9.29% (inactive).
As to `CC(CNC(=O)c1ccc(N)cc1)NC(=O)c1ccc(N)cc1` (centres undefined), the inhibition was -1.57% (inactive).
For `NS(=O)(=O)c1ccc(NC(=O)COC(=O)C2(c3ccc(F)cc3)CCCC2)cc1` the value was 70.2% (active); for `CCn1c2ccccc2c2cc(NC(=O)COC(=O)c3ccccc3Br)ccc21`, -2.86% (inactive); for `COc1ccc(/C=C2\SC(=S)N(CC(=O)NNC(=O)c3ccncc3)C2=O)cc1`, -5.15% (inactive).
For `CCC(CC)C(=O)Nc1ccc(S(=O)(=O)Nc2nccs2)cc1` the value was 6.97% (inactive); for `Cc1cc(C(=O)Cn2cnc3cc([N+](=O)[O-])ccc3c2=O)c(C)n1CC1CCCO1` (centres undefined), -3.96% (inactive); for `COc1ccc2c(c1)cc1n2CCN=C1NN`, 84.1% (active).
`Cc1cc([N+](=O)[O-])nn1Cc1ccc(F)cc1`: the inhibition is 10.1% (inactive).
As for `COC(=O)c1c(CCl)noc1C(=O)NC(C)C`, the inhibition was 100% (active).
As for `Cc1nccn1CCCNC(=O)CC1C(=O)NCCN1Cc1ccc(Cl)c(F)c1` (centres undefined), the inhibition is 5.03% (inactive).
As for `COc1cccc(C(O)Cc2nc3ccccc3n2C)c1OC` (centres undefined), the inhibition was 9.44% (inactive).
For `COc1ccc(-c2nnc(SC(C)C#N)o2)cc1` (centres undefined), the inhibition is -3.1% (inactive).
As for `Cc1cc(C)c(S(=O)(=O)N2CCOCC2)cc1C`, the inhibition was 0.43% (inactive).
For `Cn1c(=O)c2c(nc(N3CCCCCC3)n2CC(O)COc2ccc(Cl)cc2)n(C)c1=O` (centres undefined), the inhibition was 56.5% (active).
For `CCCCc1nc2ccccc2c(NC(=O)CN2CCN(C)CC2)c1CCC` the value was 32.8% (inactive); for `Cc1ccc(C2CC(c3cccc(NS(C)(=O)=O)c3)=NN2S(C)(=O)=O)cc1` (centres undefined), 10.8% (inactive).
For the compound `O=C(c1ccccc1)c1ccc2nc(N3CCCCC3)c3nncn3c2c1`, the inhibition is -0.8% (inactive).
Regarding `O=C(Nc1ccc2oc(-c3ccccc3F)nc2c1)c1ccco1`, the inhibition was 9.45% (inactive).
For `COC(=O)C1NN=C(C(=O)c2ccc(Br)cc2)C1c1cccc(Br)c1` (centres undefined) the value was 24.8% (inactive).
With `CCOC(=O)C1=C(N)N(c2ccc(C)cc2)C2=C(C(=O)CCC2)C1c1cccs1` (centres undefined), the inhibition was 92.3% (active).
With `O=C(Cc1c(F)cccc1Cl)Nc1ccc(-n2cnnn2)cc1` the figure was 1% (inactive); with `C[C@@H]1C[C@@H]2O[C@H]2/C=C\C=C\C(=O)Cc2c(Cl)c(O)cc(O)c2C(=O)O1`, 100% (active).
On to `O=C1Nc2ccccc2C12Nc1ccccc1S2` (centres undefined), for which the inhibition was -4.59% (inactive).
Take `O=C(N/N=C/c1ccco1)c1ccc(C(=O)N/N=C/c2ccco2)o1`: the inhibition is -1.3% (inactive).
Consider `COc1ccc(C(=O)CSc2nnc(NC(=O)C3CC(=O)N(c4cccc(OC)c4)C3)s2)cc1` (centres undefined), for which the inhibition was 56.9% (active).
Regarding `Cc1cc(NC(=O)/C=C/C(=O)N(CC(=O)NC2CCCC2)c2ccc(F)cc2)no1`, the inhibition was 5.25% (inactive).
As to `O=C(CCCO)N/N=C/c1cc(Br)ccc1O`, the inhibition was 12.7% (inactive).
In the case of `COCCN(C(=O)CCC(=O)Nc1nccs1)C(C(=O)NC(C)(C)C)c1ccc(Cl)cc1` (centres undefined), the inhibition was -1.47% (inactive).
Turning to `O=C(Nc1ccc2nccnc2c1)c1ccco1`, the inhibition was -6.2% (inactive).
Turning to `CONc1nc2nonc2nc1NOC`, the inhibition is -1.47% (inactive).
Take `O=[N+]([O-])c1ccc2c(c1)C(N1CCOCC1)/C(=C/C1(O)CCCCC1)O2` (centres undefined): the inhibition was -7.12% (inactive).
As for `S=C(NCc1ccco1)Nc1ccc2c(c1)OCCO2`, the inhibition was -4.58% (inactive).
`Cc1c(Br)cc(C(=O)N2CCCCCC2)c(C)c1C`: the inhibition is 79% (active).
Take `O=C(Nc1ccccc1)N(Cc1cccnc1)Cc1ccco1`: the inhibition is 4.43% (inactive).
As to `COC(=O)c1cc(C(=O)CSc2nc(C)cc(C)n2)ccc1O`, the inhibition is -2.37% (inactive).
Regarding `C/C(Cn1nnc2ccccc21)=N\OC(=O)c1cc(F)c(F)cc1Cl`, the inhibition was 2.7% (inactive).
Consider `Cc1cc(=O)oc2c1c(C)nn2-c1ccc(Cl)cc1`, for which the inhibition is -5.67% (inactive).
For the compound `COc1ccc(-c2csc(NC(=O)COC(=O)c3ccc(Br)o3)n2)cc1`, the inhibition was 95.2% (active).
For `O=C(Nc1cc(S(=O)(=O)N2CCOCC2)ccc1Cl)c1cc(=O)c2ccccc2o1`, the inhibition was 31.5% (inactive).
On to `COc1ccccc1C(=O)C(O)c1ccccc1OC` (centres undefined), for which the inhibition was 1.96% (inactive).
With `O=C1CCN(C(=S)NCCc2ccccc2)CC1`, the inhibition is -11.3% (inactive).
Regarding `COc1ccc2nc(SCc3ccccc3)nc(C)c2c1`, the inhibition is -8.99% (inactive).
As to `O=C1CC(c2c(F)cccc2Cl)C(n2cncn2)C(O)=C1C1NCCc2ccccc21` (centres undefined), the inhibition is -6.44% (inactive).
For the compound `O=C(Nc1nnc(-c2ccco2)o1)c1ccc(S(=O)(=O)N2CCOCC2)cc1`, the inhibition was 3.15% (inactive).
For `CCCc1cc(=O)[nH]c(SCC(=O)OCc2ccccc2)n1` the value was 1.09% (inactive).
For `CSc1ccc(CN2C(=O)NC3(CCCCCC3)C2=O)cc1`, the inhibition was 9.1% (inactive).
Regarding `O=[N+]([O-])c1ccc(C=Nc2ccc(Cl)cc2Cl)s1`, the inhibition was 100% (active).
Take `CNC(=S)N/N=C/c1ccc(N2CCOCC2)s1`: the inhibition is 90.2% (active).
Take `CCCC1CCC(=NNC(=S)NCCc2ccccc2)CC1` (centres undefined): the inhibition was -9.55% (inactive).
With `COc1cc(NC(=S)N2CCCC(C)C2)cc(OC)c1OC` (centres undefined) the figure was 4.64% (inactive); with `CCOc1ccccc1/C=N/NC(=O)CNC(=O)COc1ccccc1`, -1.93% (inactive); with `Cc1cccc(N=Nc2c(C)[nH]n(-c3ccccc3)c2=O)c1`, -1.61% (inactive).
As to `O=C(Cc1ccc(F)cc1)N/N=C/c1ccc2c(c1)OCO2`, the inhibition is -2.74% (inactive).
On to `c1ccc(-c2cc(-c3nnc4sc(-c5ccccn5)nn34)[nH]n2)cc1`, for which the inhibition was 84.6% (active).
Regarding `CCOC(=O)C1=C(CC)Nc2ccccc2N=C1NC(=O)c1cccc(S(=O)(=O)N2CCCC2)c1`, the inhibition is 72% (active).
In the case of `CN(C(=O)CSc1nnc(Nc2ccccc2)s1)C1CCS(=O)(=O)C1` (centres undefined), the inhibition was -3.39% (inactive).
`CC(C)Nc1nnc(SCC(=O)/C=C2\N(C)c3ccccc3C2(C)C)s1`: the inhibition was 2.98% (inactive).
Turning to `CC(CC(=O)C1C(C)C=CCC1(C)C)NNC(N)=O` (centres undefined), the inhibition was -5.44% (inactive).
Take `CCC(C)NCC(=O)Nc1ccc([N+](=O)[O-])cc1C(=O)Nc1ccccc1F` (centres undefined): the inhibition is 11.7% (inactive).
With `COc1ccccc1-c1cc(C(=O)NCCCn2ccnc2)no1` the figure was 6.26% (inactive); with `COc1ccc(S(=O)(=O)Nc2cccnc2)c(Cl)c1Cl`, 1.47% (inactive); with `CCOc1ccc(Nc2nc(Cl)nc(N3CCN(c4ccc(OC)cc4)CC3)n2)cc1`, 53% (active).
For `CCc1cccc(C)c1NC(=S)N(CCCN1CCN(C)CC1)Cc1cccs1`, the inhibition was 22.3% (inactive).
As for `COc1cc(CNCCN(C)C)ccc1OCc1c(F)cccc1Cl`, the inhibition was 66.6% (active).
For the compound `COc1cc(-c2nnn(CC(=O)NCc3ccccc3)n2)cc(OC)c1OC`, the inhibition was 16.3% (inactive).
In the case of `Cc1ccc(S(=O)(=O)NCCC(=O)Nc2ccc(C)c(Cl)c2)cc1C`, the inhibition was 4.01% (inactive).
With `O=C(CN1C(=O)NC2(CCCC2)C1=O)NCC1CCCO1` (centres undefined), the inhibition was -4.12% (inactive).
With `CC1CCC2(CC1)NC(=O)N(Cc1nnc(-c3cccs3)o1)C2=O` (centres undefined) the figure was 1.95% (inactive); with `CN(C)c1ccc(/C=N/NC(=O)c2ccc(Cn3cc(Br)cn3)o2)cc1`, 3.04% (inactive); with `CN(Cc1nc2ccc(F)cc2[nH]1)Cc1nc(CC2CC2)no1`, -4.94% (inactive).
As to `Cc1csc(NC(=S)Nc2cccc(Cl)c2)n1`, the inhibition is 9.23% (inactive).
For `CCn1c(CNC(=O)c2ccco2)nnc1SCC(=O)Nc1cccc(F)c1`, the inhibition is -1.95% (inactive).
With `CC1=NN(Cc2ccccc2)C(=O)/C1=C/c1ccc(N(C)C)cc1` the figure was -0.65% (inactive); with `CSCC(=O)N1CCCC(C(=O)c2cc(F)ccc2F)C1` (centres undefined), -4.01% (inactive).
Consider `O=C(Cn1c(COc2ccccc2)nc2ccccc21)Nc1cc(Cl)c(Cl)cc1Cl`, for which the inhibition is 94.1% (active).
For `C[C@H](NC(=O)c1ccccc1Cl)C(=O)OCCOc1cccc(Cl)c1` the value was -6.25% (inactive); for `CS(=O)(=O)Nc1cccc(-c2cn3ccccc3n2)c1`, -2.73% (inactive); for `c1csc(-c2nnc(COc3ccc4c(c3)OCO4)o2)c1`, 5.84% (inactive).
